# From PubChem
# INS-1E GSIS act – GLuc luminescence reporter in INS-1E cells, primary screen for activators of glucose-dependent secretion of insulin. INS-1E GLuc reporter insulin secretion, 2-3 h. activation, % at 16.6 µM. 370,000 compounds, 0.61% hits. AID 743287;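 active = lowest replicate activation of at least 40%, so every replicate reaches that level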
# FGF22 binding – FGF22 (human) thermal shift binding. activity (Tm shift, normalised), % at 9.99 µM. 340,000 compounds, 1.5% hits. Q9HCT0. recombinant FGF22 thermal shift, SYPRO orange fluorescence; percent of sucrose octasulfate shift, DMSO zero;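 active = mean Tm shift, scaled 0 neutral to 100 positive control, at about 1.3% or above, every replicate too, limit read from the data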
# ERAP1 HTS inh – ERAP1 (human) enzyme inhibition; inhibition, % at 10.7 µM; AID 652197; recombinant ERAP1, Leu-AMC fluorescence, 60 min; 340,000 compounds, 0.15% hits; Q9NZ08;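 active = mean replicate inhibition of at least 30%, or all replicates individually reaching that 30% level; inactive = mean below 30% and not every replicate reaching it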
# Target sequence (Q9NZ08 whole entry, looked up): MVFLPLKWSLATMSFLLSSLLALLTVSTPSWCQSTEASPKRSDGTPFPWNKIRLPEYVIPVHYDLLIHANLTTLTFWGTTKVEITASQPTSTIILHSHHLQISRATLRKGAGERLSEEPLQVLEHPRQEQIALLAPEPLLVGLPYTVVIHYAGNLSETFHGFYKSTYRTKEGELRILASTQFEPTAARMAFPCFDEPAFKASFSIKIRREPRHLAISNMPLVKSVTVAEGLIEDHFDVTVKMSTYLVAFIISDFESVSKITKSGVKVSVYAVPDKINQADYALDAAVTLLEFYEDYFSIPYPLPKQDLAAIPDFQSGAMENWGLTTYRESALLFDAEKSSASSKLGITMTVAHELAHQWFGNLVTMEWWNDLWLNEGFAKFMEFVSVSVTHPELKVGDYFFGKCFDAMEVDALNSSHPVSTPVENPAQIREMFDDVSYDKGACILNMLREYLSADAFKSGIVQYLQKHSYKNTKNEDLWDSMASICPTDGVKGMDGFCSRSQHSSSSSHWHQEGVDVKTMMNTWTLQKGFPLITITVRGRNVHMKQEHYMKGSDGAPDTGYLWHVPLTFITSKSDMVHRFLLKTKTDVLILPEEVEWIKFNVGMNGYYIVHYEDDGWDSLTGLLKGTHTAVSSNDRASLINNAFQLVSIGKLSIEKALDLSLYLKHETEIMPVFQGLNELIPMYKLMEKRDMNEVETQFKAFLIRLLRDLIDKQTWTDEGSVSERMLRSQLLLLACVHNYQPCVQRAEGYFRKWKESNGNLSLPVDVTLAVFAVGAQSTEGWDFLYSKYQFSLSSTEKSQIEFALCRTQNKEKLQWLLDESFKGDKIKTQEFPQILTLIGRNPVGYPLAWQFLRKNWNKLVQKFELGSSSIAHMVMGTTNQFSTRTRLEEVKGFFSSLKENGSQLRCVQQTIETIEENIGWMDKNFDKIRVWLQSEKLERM
# SIRT5 inh – sirtuin-5 (human) deacylase inhibition; Q9NXA8; Purified SirT5, succinyl-peptide AMC, trypsin-coupled fluorescence; inhibition, % at 15 µM; 330,000 compounds, 1.1% hits; AID 652115; in the data active = inhibition above about 15%
# Casp6 inh – inhibitors of human caspase-6; purified caspase-6, Z-VEID-R110 cleavage fluorescence; inhibition, % at 12.5 µM; 350,000 compounds, 0.53% hits; AID 686996;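 active = mean inhibition across replicates at least about 35%, with every replicate also reaching that limit, limit read from the data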
# A number is an active result; 0 = inactive; - = no result given. Hits are enriched below; roughly 3.3% of the tested compounds scored in any of these assays.
SMILES,INS-1E GSIS act,FGF22 binding,ERAP1 HTS inh,SIRT5 inh,Casp6 inh
OC[C@@H]1[C@H](c2ccccc2)C2(CN(Cc3nccs3)C2)N1Cc1cccnc1,0,0,0,20,0
Cn1cc(CCNC(=O)CC2C(=O)NCCN2Cc2cccc(Oc3ccccc3)c2)cn1 (centres undefined),0,44.0,0,0,0
CCCCCC(=O)Nc1cc(S(=O)(=O)N2CCCCC2)ccc1N1CCCCC1,0,0,0,0,0
O=C(O)c1ccc(-n2cccc2/C=C2/SC(=O)N(CC(=O)N3CCCC3)C2=O)cc1,0,0,0,19,66
Cc1cc(=O)n(C)c2ccccc12,0,43,0,0,0
CC(C)CCN1CCN(Cc2cnc(N3CCCC3)s2)CC1CCO (centres undefined),0,0,0,38,0
CC(C)NC(=O)Nc1ccc2c(c1)C(=O)N([C@H](C)CO)C[C@@H](C)[C@H](CN(C)S(=O)(=O)c1ccc(Cl)cc1)OCCCC[C@H](C)O2,0,0,0,0,0
COc1ccc(NC(=O)N2CCN(c3ccc([N+](=O)[O-])cc3)CC2)cc1,0,43,0,0,0
O[C@H]1C[C@H](c2ccccc2)N(Cc2cccs2)C[C@@H]1n1cc(-c2ccc(F)cc2)nn1,0,0,0,16.3,0
CN(C)c1ccc(C(=O)OCC(=O)NCC2CCCO2)cc1 (centres undefined),0,-,0,0,0
CC=Cc1ccc2n(c1=O)C[C@@H]1[C@@H](CO)[C@H](C(=O)N[C@@H](C)c3ccccc3)[C@H]2N1CC1CC1 (mixture of isomers),0,0,0,0,0
O=C(COC(=O)c1c2c(nc3ccccc13)/C(=C\c1ccco1)CC2)NC1CCCC1,0,0,0,0,43
COc1ccc(CN(C)C[C@@H]2Oc3c(NS(=O)(=O)c4ccc(OC)cc4)cccc3C(=O)N([C@@H](C)CO)C[C@@H]2C)cc1,0,0,0,0,-
CO[C@@H]1CN(C)C(=O)c2ccc(NC(=O)c3ccccc3)cc2OC[C@@H](C)N(CC2CC2)C[C@@H]1C,0,0,0,0,0
CC(C)NC(=O)Nc1ccc2c(c1)C(=O)N([C@@H](C)CO)C[C@@H](C)[C@@H](CN(C)C(=O)c1ccccc1)OCCCC[C@H](C)O2,0,-,-,-,-
CC(=O)Nc1cccc(C(=O)/C=C/c2ccc(F)cc2)c1,0,0,0,0,0
COCC(=O)Nc1ccc2c(c1)OC[C@@H](C)N(C(=O)Cc1ccccn1)C[C@H](C)[C@@H](OC)CN(C)C2=O,0,0,0,0,0
COc1cccc(S(=O)(=O)Nc2ccc3c(c2)[C@@H]2C[C@@H](CC(=O)NC4CCCCC4)O[C@@H](CO)[C@@H]2O3)c1,0,0,0,0,0
O=C(NCC[C@H]1CC[C@H](NC(=O)c2cnccn2)[C@@H](CO)O1)Nc1ccc(F)cc1,0,0,0,0,0
C[C@@H]1CN([C@@H](C)CO)C(=O)c2cc(NC(=O)Nc3ccccc3)ccc2O[C@@H](C)CCCCO[C@H]1CN(C)C(=O)CCCN(C)C,0,0,0,0,0
O=C1/C(=C/c2cccs2)SC(=S)N1NS(=O)(=O)c1ccccc1,0,0,0,0,0
C=C(C)C(=O)Nc1nnc(-c2cccs2)s1,118,-,-,-,-
Cc1cc(Cl)ccc1NC(=O)COC(=O)c1nc2nccc(C)n2n1,0,43.3,0,0,0
CCCCCCCCC#Cc1nc(C)ccc1OC,56,0,-,0,0
CN1CCN(C(=O)C[C@@H]2CC[C@@H]3[C@@H](COc4ccc(NC(=O)C5CCC5)cc4C(=O)N3C)O2)CC1,0,0,0,0,0
SMILES,INS-1E GSIS act,FGF22 binding,ERAP1 HTS inh,SIRT5 inh,Casp6 inh
N/C(=N\OC(=O)C1CCCCC1)c1ccncc1,0,43,0,0,0
O=C(Cn1cc(C(F)(F)F)ccc1=O)Nc1ccc2c(c1)OCO2,-,43,0,-,0
COc1ccccc1NC(=S)N/N=C/c1ccc(O)cc1,0,1.5,0,0,0
COc1cc2nc(Nc3ccc(C)c(Cl)c3)nc(N)c2cc1OC,0,0,0,0,0
CC[C@@]1(C(=O)OC)N[C@H](CN(C)C(C)=O)[C@@H]2C(=O)N(Cc3ccccc3)C(=O)[C@@H]21,0,43.7,0,-,0
O=C(O)COc1ccccc1/C=N/NC(=O)CSc1nnc(SCc2cccc3ccccc23)s1,0,0,-,17,37
CC[C@@]1(C(=O)OC)N[C@H](CN(C)C(=O)c2ccccc2)[C@@H]2C(=O)N(C)C(=O)[C@@H]21,0,43.0,0,-,0
